Only a selection was taken, and hits are over-represented in it overall.
Tg IFNy HTS: T. gondii growth inhibition with IFN-gamma, primary screen, cell-based; Toxoplasma gondii growth in IFN-gamma-treated host cells; active compounds read low; activity change, negative = inhibition, % (concentration not given with the values); 3.8% of 69,000 active; AID 1259416, 2018; in the data active = activity change below about -70%, passing the limit was not always enough;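 note: host cells are HeLa cells infected with Toxoplasma gondii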
Active calls of the source: *; i = inactive; ! = not active in a repeat.

SMILES | Tg IFNy HTS
CCCCc1ncc(CN2CCCN(c3ccc(F)cc3)CC2)[nH]1 | 8
Cc1cccc(CN2CCC(N3CCC(C(=O)NC4CCOC4)CC3)CC2)n1 (centres undefined) | 5
CC1Cc2ccccc2N1S(=O)(=O)c1csc(C(=O)Nc2ccccc2)c1 (centres undefined) | -103*
Cc1ccc(CNC(=O)c2nc(Nc3ccccc3)c3ccccc3n2)cc1 | 57
CC(C)CCNC(=O)C1(CC2CC(c3ccccc3)=NO2)CCN(C(=O)C(C)C)CC1 (centres undefined) | 10
CCOc1cccc(C2c3[nH]c4ccccc4c3CCN2C(=O)C2CC2)c1 (centres undefined) | i
O=C(/C=C/c1ccccc1)NC(NC(=S)Nc1cccc2cccnc12)C(Cl)(Cl)Cl (centres undefined) | -36
CCOC(=O)c1cnc(N2CCOCC2)nc1N | 185
Cn1cc(C(CNC(=O)Nc2ccc(Br)cc2F)c2cccnc2)c2ccccc21 (centres undefined) | i
CCc1nnc(CN(C(=O)CC2C(=O)NCCN2C(C)C)C(C)C)o1 (centres undefined) | -2
Clc1ccccc1Cn1nnc2c(Sc3nc4ccccc4s3)ncnc21 | 73
CC(C)c1cc(C(=O)NCc2nc(Cc3cccs3)no2)n(C)n1 | -83*
CNC(=O)CN1CCOCC12CCN(c1cnccn1)CC2 | -25
Cc1cc(C(=O)N2CC(=O)N(C3CCCCC3)CC(OCc3ccccc3)C2)nc(C)n1 (centres undefined) | 10
Cc1nn(C)c(Cl)c1CN1CCN2C(=O)CNC(=O)C2C1 (centres undefined) | 16
COCCN1C(=O)CCc2cc(NC(=O)C3CCC3)ccc21 | 31
CCOC(=O)c1nc(N2CCN(c3ccccc3)CC2)c2ccccc2n1 | 48
O=C(Cn1c(=O)cc(-c2nc(C3CC3)no2)c2ccccc21)NCc1cccs1 | 13
CNC(=O)c1ccc(-c2nc(CN3CCN(S(C)(=O)=O)CC3)c(C)o2)cc1 | -8
COc1ccc(Br)cc1-c1nc(Cn2nnc(C(=O)Nc3c(C)cccc3C)c2C)c(C)o1 | -38
COc1cccc(CNC(=O)CCC2CCCN(c3nc4ccccc4o3)C2)c1 (centres undefined) | 16
CC(C)CNC(=O)C1=NOC2(CCN(C(=O)c3ccccn3)C2)C1 (centres undefined) | 0
CC(=O)c1ccc(N2CCC(C)CC2)c(F)c1 | -8
Cc1cc(C(=O)Nc2ccc3c(c2)C(=O)N(C)[C@@H]2CC[C@H](CC(=O)NCc4ccc(-c5ccccc5)cc4)O[C@@H]2CO3)no1 | -87*
CCn1ncc(C(=O)NC2CC(C)(C)Oc3cc(OC)ccc32)c1C (centres undefined) | -1
SMILES | Tg IFNy HTS
COc1cc(NC(=O)Nc2ccc(-c3nc(-c4ccccc4)co3)cc2)cc(OC)c1 | 73
COc1ccc2c3c(n(C)c2c1)[C@@H](CO)N(Cc1nccs1)CC31CCN(C(=O)CN(C)C)CC1 | 5
Cc1ccc2nc(CN(C)C(=O)c3cc(C(C)C)nn3C)[nH]c2c1 | 12
COc1ncccc1-c1[nH]cnc1-c1ccccc1 | -15
O=C(Nc1cnn(-c2ncncc2N2CCCCC2)c1)C1CCCC1 | -33
CN1C(=O)c2cc(NC(=O)c3cccc(F)c3)ccc2OC[C@H]2O[C@@H](CC(=O)NCC3CCCCC3)CC[C@H]21 | -77*!
Cc1ccc(NC(=O)N2CCC3(CC2)Nc2ccccc2-n2cccc23)cc1Cl | i
CC(C)(C)OC(=O)Nc1cc(-c2cn[nH]c2C2CCCN(C(=O)OC(C)(C)C)C2)ccn1 (centres undefined) | -102*
O=C(NCCc1nc(-c2ccccc2)cs1)C1(c2cccc(F)c2)CCOCC1 | 8
COCCN1C(=O)N(C2Cc3ccccc3C2)C(=O)C12CCN(Cc1cccn1-c1ccccn1)CC2 | 4
C[C@@H]1CN([C@@H](C)CO)C(=O)CCCn2nncc2CO[C@@H]1CN(C)Cc1cccc(C(F)(F)F)c1 | 27
O=C(c1ccccc1)N1CCC2(CC1)Nc1ccc(Cl)cc1-n1cccc12 | 6
CCc1nnc(NC(=O)CSc2nnc(Cc3ccc(OC)cc3)n2C)s1 | -16
Cc1ccc2c(c1)cc(C(=O)NCc1nc(Cc3ccccc3)no1)n2C | -53
c1csc(-c2nc(N3CCCCC3)no2)c1 | 21
O=S(=O)(Oc1ccc(Cl)cc1)c1csc(C(F)(F)F)c1-c1ccccc1 | -26
COc1ccc(C2(C(=O)N3CCCC(N(C)C)CC3)CCCC2)cc1 (centres undefined) | 5
O=C(NCCc1csc(-c2cccc(F)c2)n1)c1ccccc1F | -22
CN1CCN(CCCN2c3ccccc3Sc3ccc(C(F)(F)F)cc32)CC1 | -80*!
Cc1ccc(NC(=O)C(CC(C)C)NS(=O)(=O)c2ccc3[nH]c(=O)ccc3c2)cc1Cl (centres undefined) | 67
Cc1oc(-c2ccc(C(=O)NCCc3cccs3)cc2)nc1CN1CCc2ccccc21 | -89*
CO[C@@H]1CN(C)C(=O)c2cc(NC(=O)c3cnccn3)ccc2OC[C@H](C)NC[C@@H]1C | -35
CNC(=O)c1cnn(-c2nc(N)c3ncn([C@@H]4O[C@H](CO)C(O)C4O)c3n2)c1 (some centres undefined) | 17
O=C(c1ccc2nc(NC(=O)C34CC5CC(CC(C5)C3)C4)sc2c1)N1CCCCC1 | -85*
CO[C@@H]1CN(C)C(=O)c2cc(NC(=O)c3ccc(Oc4ccccc4)cc3)ccc2OC[C@@H](C)NC[C@H]1C | -119*
SMILES | Tg IFNy HTS
COc1ccc(C(=O)O)cc1CN1CCOCC1 | -20
COC(=O)c1sccc1S(=O)(=O)Nc1ccc(C)cc1 | 11
CN(c1ncccn1)C1COC2(CCCN(CC3CCOCC3)C2)C1 (centres undefined) | 8
CC[C@]1(O)CC2CN(CCc3c([nH]c4ccccc34)[C@@](C(=O)OC)(c3cc4c(cc3OC)N(C)[C@H]3[C@@](O)(C(=O)OC)[C@H](OC(C)=O)[C@]5(CC)C=CCN6CC[C@]43[C@@H]65)C2)C1 (some centres undefined) | -82*
O=C(CSCc1ccccc1Cl)NCCn1cccn1 | 74
CC(C)NC(=O)N1CCC2(CC1)CCn1c(-c3cnn(C)c3)cnc12 | -5
CC1NC(=O)COC12CCN(C(=O)c1cccnc1)CC2 (centres undefined) | -7
Cc1cc(C)n(CC(=O)N2CCC(c3cc4cccnc4[nH]3)CC2)n1 | 7
CCn1c(-c2cc(NC(=O)c3cnccn3)n[nH]2)cc2ccccc21 | 78
c1ccc(-c2ccccn2)nc1 | -5
Cc1ccc(S(=O)(=O)Nc2ccc3c(c2)C(=O)N([C@H](C)CO)C[C@H](C)[C@@H](CN(C)S(=O)(=O)c2cccs2)OCCCC[C@@H](C)O3)cc1 | -47
O=C(Nc1ccccc1OCCCc1ccccc1)c1ccccn1 | 5
COc1ccc2c3c([nH]c2c1)[C@@H](CO)N(S(C)(=O)=O)CC31CN(CC2CCOCC2)C1 | 22
COc1ccc2c3c([nH]c2c1)[C@@H](CO)N(S(C)(=O)=O)CC31CCN(CC2CCCC2)CC1 | -107*
CC1(C)C(=O)NC2=C1C(=O)C(=O)c1ccccc12 | -82*
Cc1ccc([N+](=O)[O-])cc1S(=O)(=O)N(C)/N=C/c1cnc2ccc(Br)cn12 | -80*
O=C(COc1ccc(Cl)cc1)Nc1c[nH]c(=O)[nH]c1=O | -106*
COCC(=O)N1CC[C@@H](O)[C@@H]1Cc1cnn(C)c1 | -34

Screening data as filed in PubChem.
